In the supplement of paper PMC10849652:
About 7,900 targets were measured; listed, in parts, are those with a hit and a random draw of the rest. About 0.6% of all pairs of compound and target were hits. A number with no mark means an inactive call.

What was measured:
Assay in all cases: log2 fold change, soluble protein after heating vs DMSO (PISA); higher = thermal stabilisation; K562 cells, 10 uM, 30 min; active = over 0.2 and 3.5 SD of the protein, either way, in both replicates (recomputed)
saracatinib = compound: CN1CCN(CCOc2cc(OC3CCOCC3)c3c(Nc4c(Cl)ccc5c4OCO5)ncnc3c2)CC1 [saracatinib]
Outline: (§1)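 Soluble protein was defined as the supernatant after 21,000xg for 90 min. It came from K562 cells at 2×10^6 cells/mL given 10 μM compound for 30 min, heated in aliquots for 3 min across 48°C-58°C, pooled, and extracted in PBS with 0.5% NP-40 at 4°C, and was quantified by TMTpro 16plex LC-MS/MS with equalised channel sums. Thermal stability against control samples, from duplicates, is reported as log2 fold change.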

sotrastaurin = compound: CN1CCN(c2nc(C3=C(c4c[nH]c5ccccc45)C(=O)NC3=O)c3ccccc3n2)CC1 [sotrastaurin]
Outline: as §1

alvocidib = compound: CN1CC[C@H](c2c(O)cc(O)c3c(=O)cc(-c4ccccc4Cl)oc23)[C@H](O)C1 [alvocidib]
Outline: as §1

Tubastatin A = compound: CN1CCc2c(c3ccccc3n2Cc2ccc(C(=O)NO)cc2)C1 [Tubastatin A]
Outline: as §1

[1] = compound: CNC(=O)C1=CC=CC=C1NC2=NC(=NC=C2Cl)NC3=C(C=C(C=C3)N4CCOCC4)OC
Outline: as §1

defactinib = compound: CNC(=O)c1ccc(Nc2ncc(C(F)(F)F)c(NCc3nccnc3N(C)S(C)(=O)=O)n2)cc1 [defactinib]
Outline: as §1

rucaparib = compound: CNCc1ccc(-c2[nH]c3cc(F)cc4c3c2CCNC4=O)cc1 [rucaparib]
Outline: as §1

[2] = compound: CNc1nc(-c2ccc3c(N)n[nH]c3c2)cc(N2C[C@@H](C(=O)NC3CCCCC3)CC[C@H]2C)n1
Outline: as §1

encorafenib = compound: COC(=O)N[C@@H](C)CNc1nccc(-c2cn(C(C)C)nc2-c2cc(Cl)cc(NS(C)(=O)=O)c2F)n1 [encorafenib]
Outline: as §1

[3] = compound: COC(=O)[C@H](CCSC)NC(=O)C1=C(C=C(C=C1)NC[C@H](CS)N)C2=CC=CC=C2
Outline: as §1

CTSB (UniProt P07858)
log2 fold change (saracatinib): 0.05 | log2 fold change (sotrastaurin): 0.064 | log2 fold change (alvocidib): 0 | log2 fold change (Tubastatin A): 0.002 | log2 fold change [1]: 0.052 | log2 fold change (defactinib): -0.014 | log2 fold change (rucaparib): -0.073 | log2 fold change [2]: -0.009 | log2 fold change (encorafenib): 0.013 | log2 fold change [3]: -0.008

FAM193B (UniProt Q96PV7)
UniProt Q96PV7, sequence (Q96PV7 whole entry, looked up): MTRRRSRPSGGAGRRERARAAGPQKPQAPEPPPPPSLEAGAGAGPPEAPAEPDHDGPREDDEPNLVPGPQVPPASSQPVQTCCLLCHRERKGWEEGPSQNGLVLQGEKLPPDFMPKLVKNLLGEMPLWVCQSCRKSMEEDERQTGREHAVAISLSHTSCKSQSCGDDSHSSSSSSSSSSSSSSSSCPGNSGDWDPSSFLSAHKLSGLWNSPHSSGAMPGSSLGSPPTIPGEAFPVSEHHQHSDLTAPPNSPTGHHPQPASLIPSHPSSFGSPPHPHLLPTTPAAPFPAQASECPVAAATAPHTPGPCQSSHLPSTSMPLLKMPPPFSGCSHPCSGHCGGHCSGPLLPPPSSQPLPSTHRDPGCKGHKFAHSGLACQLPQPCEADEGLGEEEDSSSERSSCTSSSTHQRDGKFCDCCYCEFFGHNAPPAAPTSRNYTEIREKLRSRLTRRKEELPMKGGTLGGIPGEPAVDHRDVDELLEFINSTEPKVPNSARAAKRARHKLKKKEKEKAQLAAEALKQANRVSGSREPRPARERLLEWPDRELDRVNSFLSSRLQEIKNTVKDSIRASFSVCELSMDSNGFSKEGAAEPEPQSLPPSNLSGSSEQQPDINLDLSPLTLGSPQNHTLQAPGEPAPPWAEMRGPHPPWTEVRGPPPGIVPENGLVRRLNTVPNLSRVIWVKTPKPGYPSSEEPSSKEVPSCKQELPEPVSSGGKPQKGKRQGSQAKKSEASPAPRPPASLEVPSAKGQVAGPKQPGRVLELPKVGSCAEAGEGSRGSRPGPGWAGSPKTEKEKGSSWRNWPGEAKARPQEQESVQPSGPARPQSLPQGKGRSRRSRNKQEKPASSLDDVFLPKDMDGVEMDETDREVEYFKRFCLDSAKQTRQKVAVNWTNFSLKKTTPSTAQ
log2 fold change (saracatinib): -0.289 | log2 fold change (sotrastaurin): 0.06 | log2 fold change (alvocidib): -0.32 | log2 fold change (Tubastatin A): -0.007 | log2 fold change (defactinib): 0.231 | log2 fold change (rucaparib): 0.19 | log2 fold change [2]: 0.096 | log2 fold change (encorafenib): 0.162 | log2 fold change [3]: 0.044

EIF3J (UniProt O75822)
UniProt O75822, sequence (O75822 whole entry, looked up): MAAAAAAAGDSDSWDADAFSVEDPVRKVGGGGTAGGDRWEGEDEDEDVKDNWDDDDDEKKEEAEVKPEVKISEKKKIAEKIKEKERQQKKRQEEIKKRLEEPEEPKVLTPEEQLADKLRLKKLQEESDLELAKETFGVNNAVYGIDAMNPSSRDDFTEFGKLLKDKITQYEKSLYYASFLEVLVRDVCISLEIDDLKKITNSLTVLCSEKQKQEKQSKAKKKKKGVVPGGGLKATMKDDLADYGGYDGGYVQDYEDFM
log2 fold change (saracatinib): -0.042 | log2 fold change (sotrastaurin): -0.028 | log2 fold change (alvocidib): 0.006 | log2 fold change (Tubastatin A): -0.005 | log2 fold change [1]: 0.019 | log2 fold change (defactinib): 0.019 | log2 fold change (rucaparib): -0.072 | log2 fold change [2]: -0.037 | log2 fold change (encorafenib): -0.008 | log2 fold change [3]: -0.029

DHX40 (UniProt Q8IX18)
log2 fold change (saracatinib): 0.069 | log2 fold change (sotrastaurin): -0.025 | log2 fold change (alvocidib): -0.052 | log2 fold change (Tubastatin A): 0.053 | log2 fold change [1]: -0.043 | log2 fold change (defactinib): -0.163 | log2 fold change (rucaparib): 0.087 | log2 fold change [2]: 0.013 | log2 fold change (encorafenib): 0.068 | log2 fold change [3]: -0.039

ESYT1 isoform 2 (UniProt Q9BSJ8)
log2 fold change (saracatinib): -0.148 | log2 fold change (sotrastaurin): -0.208 | log2 fold change (alvocidib): -0.05 | log2 fold change (Tubastatin A): 0.031 | log2 fold change [1]: -0.034 | log2 fold change (defactinib): -0.043 | log2 fold change (rucaparib): 0.154 | log2 fold change [2]: 0.099 | log2 fold change (encorafenib): 0.175 | log2 fold change [3]: -0.099

EXOSC10 (UniProt Q01780)
UniProt Q01780, sequence (Q01780 whole entry, looked up): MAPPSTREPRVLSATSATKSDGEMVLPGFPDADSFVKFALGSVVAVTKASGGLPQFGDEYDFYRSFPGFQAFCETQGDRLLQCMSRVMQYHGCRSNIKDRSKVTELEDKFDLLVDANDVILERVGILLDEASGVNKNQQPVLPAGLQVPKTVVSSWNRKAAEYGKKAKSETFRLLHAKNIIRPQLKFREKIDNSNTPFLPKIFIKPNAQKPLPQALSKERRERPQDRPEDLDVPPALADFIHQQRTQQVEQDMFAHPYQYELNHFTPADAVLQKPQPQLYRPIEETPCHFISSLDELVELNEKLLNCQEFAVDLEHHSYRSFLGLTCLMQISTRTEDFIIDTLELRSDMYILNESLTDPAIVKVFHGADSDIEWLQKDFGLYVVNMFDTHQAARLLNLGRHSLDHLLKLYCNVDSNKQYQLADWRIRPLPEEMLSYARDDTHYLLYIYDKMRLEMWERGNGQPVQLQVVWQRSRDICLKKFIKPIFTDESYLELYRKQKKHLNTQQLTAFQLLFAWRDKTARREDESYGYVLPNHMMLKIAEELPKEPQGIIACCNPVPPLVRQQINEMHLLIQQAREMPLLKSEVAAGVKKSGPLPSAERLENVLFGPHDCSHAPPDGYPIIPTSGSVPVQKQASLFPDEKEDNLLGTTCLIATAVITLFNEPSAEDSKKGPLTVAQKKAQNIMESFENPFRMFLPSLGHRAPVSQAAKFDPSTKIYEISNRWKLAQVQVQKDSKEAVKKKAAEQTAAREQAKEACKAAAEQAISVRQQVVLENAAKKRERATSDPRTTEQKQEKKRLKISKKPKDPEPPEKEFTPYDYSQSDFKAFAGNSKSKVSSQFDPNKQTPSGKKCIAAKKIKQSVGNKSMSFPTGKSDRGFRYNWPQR
log2 fold change (saracatinib): -0.091 | log2 fold change (sotrastaurin): 0.199 | log2 fold change (alvocidib): 0.092 | log2 fold change (Tubastatin A): 0.143 | log2 fold change [1]: -0.073 | log2 fold change (defactinib): 0.015 | log2 fold change (rucaparib): 0.101 | log2 fold change [2]: 0.022 | log2 fold change (encorafenib): -0.327 | log2 fold change [3]: 0.123

CYB561A3 isoform 2 (UniProt Q8NBI2)
UniProt Q8NBI2, sequence (Q8NBI2 whole entry, looked up): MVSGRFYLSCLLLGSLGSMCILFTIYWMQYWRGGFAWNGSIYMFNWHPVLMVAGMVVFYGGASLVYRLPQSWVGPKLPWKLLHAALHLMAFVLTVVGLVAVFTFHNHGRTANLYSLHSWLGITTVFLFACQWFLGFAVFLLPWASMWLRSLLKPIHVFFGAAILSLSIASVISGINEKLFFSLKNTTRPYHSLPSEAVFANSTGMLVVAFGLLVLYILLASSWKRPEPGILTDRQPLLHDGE
log2 fold change (saracatinib): 0.019 | log2 fold change (sotrastaurin): 0.001 | log2 fold change (alvocidib): -0.043 | log2 fold change (Tubastatin A): 0.047 | log2 fold change [1]: 0.025 | log2 fold change (rucaparib): 0.395 (active) | log2 fold change [2]: -0.068 | log2 fold change (encorafenib): -0.014

CTSC (UniProt P53634)
log2 fold change (saracatinib): 0.03 | log2 fold change (sotrastaurin): 0.046 | log2 fold change (alvocidib): 0.074 | log2 fold change (Tubastatin A): -0.015 | log2 fold change [1]: 0.052 | log2 fold change (defactinib): 0.035 | log2 fold change (rucaparib): 0.031 | log2 fold change [2]: -0.005 | log2 fold change (encorafenib): -0.082 | log2 fold change [3]: 0.007

DAXX (UniProt Q9UER7)
UniProt Q9UER7, sequence (Q9UER7 whole entry, looked up): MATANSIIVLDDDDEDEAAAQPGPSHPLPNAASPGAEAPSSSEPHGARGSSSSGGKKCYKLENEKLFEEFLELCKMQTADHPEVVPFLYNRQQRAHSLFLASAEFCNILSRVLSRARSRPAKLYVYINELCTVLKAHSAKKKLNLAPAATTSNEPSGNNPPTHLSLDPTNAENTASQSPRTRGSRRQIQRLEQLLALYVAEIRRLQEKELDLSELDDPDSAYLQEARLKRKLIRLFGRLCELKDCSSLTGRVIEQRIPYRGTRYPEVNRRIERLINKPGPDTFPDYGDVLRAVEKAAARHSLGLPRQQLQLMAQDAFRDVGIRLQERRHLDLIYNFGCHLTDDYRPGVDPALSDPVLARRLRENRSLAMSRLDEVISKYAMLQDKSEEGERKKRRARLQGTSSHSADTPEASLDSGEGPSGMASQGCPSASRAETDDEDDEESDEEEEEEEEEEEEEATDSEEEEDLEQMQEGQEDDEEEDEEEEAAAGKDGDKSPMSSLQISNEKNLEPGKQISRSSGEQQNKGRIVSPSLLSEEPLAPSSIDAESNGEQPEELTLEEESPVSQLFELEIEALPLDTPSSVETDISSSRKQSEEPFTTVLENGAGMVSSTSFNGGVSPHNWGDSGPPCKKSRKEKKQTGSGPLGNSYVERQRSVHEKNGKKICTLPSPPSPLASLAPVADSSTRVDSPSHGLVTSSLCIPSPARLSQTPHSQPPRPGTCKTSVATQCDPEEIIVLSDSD
log2 fold change (saracatinib): -0.001 | log2 fold change (sotrastaurin): -0.078 | log2 fold change (alvocidib): 0 | log2 fold change (Tubastatin A): 0.122 | log2 fold change [1]: -0.142 | log2 fold change (defactinib): 0.005 | log2 fold change (rucaparib): 0.048 | log2 fold change [2]: 0.018 | log2 fold change (encorafenib): -0.097 | log2 fold change [3]: 0.109

CWF19L2 (UniProt Q2TBE0)
log2 fold change (saracatinib): -0.089 | log2 fold change (sotrastaurin): -0.15 | log2 fold change (alvocidib): 0.081 | log2 fold change (Tubastatin A): -0.079 | log2 fold change [1]: -0.034 | log2 fold change (rucaparib): 0.102 | log2 fold change [2]: -0.014 | log2 fold change (encorafenib): -0.002

DYNC1LI2 (UniProt O43237)
UniProt O43237, sequence (O43237 whole entry, looked up): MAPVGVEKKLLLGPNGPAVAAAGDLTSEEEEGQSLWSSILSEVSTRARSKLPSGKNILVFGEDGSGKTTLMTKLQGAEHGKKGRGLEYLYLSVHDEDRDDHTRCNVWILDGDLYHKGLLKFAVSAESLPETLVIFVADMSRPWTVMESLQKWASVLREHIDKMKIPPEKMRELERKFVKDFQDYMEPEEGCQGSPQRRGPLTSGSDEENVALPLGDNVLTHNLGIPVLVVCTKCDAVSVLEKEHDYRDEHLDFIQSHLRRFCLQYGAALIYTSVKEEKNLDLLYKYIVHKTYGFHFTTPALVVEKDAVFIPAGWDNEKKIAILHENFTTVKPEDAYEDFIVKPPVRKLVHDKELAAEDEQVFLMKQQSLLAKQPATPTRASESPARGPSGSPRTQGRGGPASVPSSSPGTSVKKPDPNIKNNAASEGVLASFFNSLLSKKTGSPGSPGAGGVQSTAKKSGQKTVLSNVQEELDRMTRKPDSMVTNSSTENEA
log2 fold change (saracatinib): -0.001 | log2 fold change (sotrastaurin): -0.079 | log2 fold change (alvocidib): 0.258 | log2 fold change (Tubastatin A): 0.033 | log2 fold change [1]: 0.028 | log2 fold change (defactinib): -0.039 | log2 fold change (rucaparib): 0.42 | log2 fold change [2]: 0.003 | log2 fold change (encorafenib): 0.212 | log2 fold change [3]: 0.016

ETNK1 (UniProt Q9HBU6)
UniProt Q9HBU6, sequence (Q9HBU6 whole entry, looked up): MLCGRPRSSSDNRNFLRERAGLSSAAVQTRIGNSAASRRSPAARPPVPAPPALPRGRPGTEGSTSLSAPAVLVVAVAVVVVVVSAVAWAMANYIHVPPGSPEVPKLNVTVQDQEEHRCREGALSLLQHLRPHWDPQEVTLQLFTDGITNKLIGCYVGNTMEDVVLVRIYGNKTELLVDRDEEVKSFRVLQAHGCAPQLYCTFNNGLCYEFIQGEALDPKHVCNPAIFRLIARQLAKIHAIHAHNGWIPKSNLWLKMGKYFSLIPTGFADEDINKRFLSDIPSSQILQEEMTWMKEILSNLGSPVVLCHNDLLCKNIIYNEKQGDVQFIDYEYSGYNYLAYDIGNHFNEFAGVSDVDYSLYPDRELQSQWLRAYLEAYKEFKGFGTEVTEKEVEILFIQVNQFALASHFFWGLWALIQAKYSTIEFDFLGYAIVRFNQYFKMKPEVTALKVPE
log2 fold change (saracatinib): -0.037 | log2 fold change (sotrastaurin): -0.045 | log2 fold change (alvocidib): -0.028 | log2 fold change (Tubastatin A): 0.092 | log2 fold change [1]: 0.053 | log2 fold change (defactinib): -0.001 | log2 fold change (rucaparib): 0.295 (active) | log2 fold change [2]: -0.039 | log2 fold change (encorafenib): -0.007 | log2 fold change [3]: -0.027

FAM122A (UniProt Q96E09)
log2 fold change (saracatinib): -0.005 | log2 fold change (sotrastaurin): -0.027 | log2 fold change (alvocidib): 0 | log2 fold change (Tubastatin A): 0.096 | log2 fold change [1]: -0.09 | log2 fold change (defactinib): -0.018 | log2 fold change (rucaparib): 0.015 | log2 fold change [2]: 0.017 | log2 fold change (encorafenib): -0.016 | log2 fold change [3]: 0.056

EIF2AK1 (UniProt Q9BQI3)
UniProt Q9BQI3, sequence (Q9BQI3 whole entry, looked up): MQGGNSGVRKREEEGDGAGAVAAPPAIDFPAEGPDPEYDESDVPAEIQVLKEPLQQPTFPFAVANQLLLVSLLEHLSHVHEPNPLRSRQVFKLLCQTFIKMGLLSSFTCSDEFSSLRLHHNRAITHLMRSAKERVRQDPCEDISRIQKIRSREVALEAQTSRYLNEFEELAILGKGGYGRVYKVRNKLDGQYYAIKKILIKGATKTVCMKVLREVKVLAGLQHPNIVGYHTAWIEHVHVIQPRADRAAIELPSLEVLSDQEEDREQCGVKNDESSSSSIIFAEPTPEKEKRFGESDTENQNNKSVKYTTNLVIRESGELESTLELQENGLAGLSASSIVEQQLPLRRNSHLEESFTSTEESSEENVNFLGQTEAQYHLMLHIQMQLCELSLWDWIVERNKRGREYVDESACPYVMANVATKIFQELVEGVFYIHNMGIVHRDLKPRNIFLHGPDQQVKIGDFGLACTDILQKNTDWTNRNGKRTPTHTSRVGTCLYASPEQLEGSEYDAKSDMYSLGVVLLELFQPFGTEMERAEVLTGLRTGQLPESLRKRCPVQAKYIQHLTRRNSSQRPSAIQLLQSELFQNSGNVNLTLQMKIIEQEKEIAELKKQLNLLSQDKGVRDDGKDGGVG
log2 fold change (saracatinib): 0.073 | log2 fold change (sotrastaurin): 0.095 | log2 fold change (alvocidib): 0.072 | log2 fold change (Tubastatin A): 0.128 | log2 fold change [1]: 0.002 | log2 fold change (defactinib): -0.008 | log2 fold change [2]: -0.09 | log2 fold change [3]: 0.04

DPH5 isoform 5 (UniProt Q9H2P9)
UniProt Q9H2P9, sequence (Q9H2P9 whole entry, looked up): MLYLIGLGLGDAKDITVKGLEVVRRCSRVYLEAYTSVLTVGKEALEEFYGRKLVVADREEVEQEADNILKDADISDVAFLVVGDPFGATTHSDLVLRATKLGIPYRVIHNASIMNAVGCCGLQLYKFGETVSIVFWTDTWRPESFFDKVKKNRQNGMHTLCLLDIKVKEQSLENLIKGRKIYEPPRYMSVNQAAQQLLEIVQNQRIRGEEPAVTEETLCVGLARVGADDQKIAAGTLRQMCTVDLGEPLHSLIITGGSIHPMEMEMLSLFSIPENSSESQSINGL
log2 fold change (saracatinib): -0.007 | log2 fold change (sotrastaurin): -0.017 | log2 fold change (alvocidib): -0.064 | log2 fold change (Tubastatin A): -0.022 | log2 fold change [1]: 0.07 | log2 fold change (defactinib): 0 | log2 fold change (rucaparib): -0.061 | log2 fold change [2]: 0 | log2 fold change (encorafenib): 0.025 | log2 fold change [3]: 0.004
